Experimental data: PubChem BioAssay (EPA / NIEHS)
Records with an inconclusive call do not appear. Activity calls are given as the source filed them. Rule for the calls, unless noted: active = hit-call score of the fitted dose curve at least 0.9, where 1 is the maximum; inactive = score below 0.9.

How the values were obtained:
[1] = biological target: human RAR-related Orphan Receptor beta (RORb), RORB (gene 6096) (UniProt Q92753); assay: ATG_RORb_TRANS: Attagene TRANS-FACTORIAL HepG2 Assay for human RAR-related Orphan Receptor beta (RORb) (AID 2283010; active = hit-call score of the fitted dose curve at least 0.9, where 1 is the maximum)
Summary of the method: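 HepG2 cells were transiently transfected with multiplexed GAL4-UAS reporter units expressing chimeric nuclear receptor–GAL4 proteins, then dosed for 24 h. Reporter mRNA was quantified by RT-PCR with fluorescent labelling and capillary electrophoresis; gain of signal was fitted relative to DMSO.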

[2] = biological target: human Retinoid X Receptor beta (RXRb), RXRB (gene 6257) (UniProt P28702); assay: ATG_RXRb_TRANS: Attagene TRANS-FACTORIAL HepG2 Assay for human Retinoid X Receptor beta (RXRb) (AID 2283013; active = hit-call score of the fitted dose curve at least 0.9, where 1 is the maximum)
Summary of the method: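 HepG2 cells transiently transfected with multiplexed reporter units driven by GAL4-UAS and exogenous chimeric NR-Gal4 proteins; treated 24 h. Reporter mRNA measured by RT-PCR, 6-FAM labelling and capillary electrophoresis; gain-of-signal fitted versus DMSO baseline.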

[3] = read-out: E-selectin (Homo sapiens) (UniProt P16581); assay: BSK_3C_Eselectin: BioMAP Diversity Plus: 3C Assay for Eselectin Biomarker Activity (AID 2283015); conditions: primary human endothelial cells (HUVEC); actives raise or lower the signal;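 note: cell surface E-selectin protein quantified by ELISA 24 h after dosing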
Summary of the method: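 E-selectin ELISA readout, fitted bidirectionally relative to DMSO, taken 24 h post-dosing in HUVEC cultures of the 3C system. Overt cytotoxicity tracked with sulforhodamine B staining of parallel wells.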

[4] = read-out: Interleukin-1 alpha (IL1a), IL1A (gene 3552); assay: BSK_BE3C_IL1a: BioMAP Diversity Plus: BE3C Assay for Interleukin-1 alpha (IL1a) Biomarker Activity (AID 2283016); conditions: primary human bronchial epithelial cells; actives raise or lower the signal
Summary of the method: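 Human primary bronchial epithelial cells (BE3C system) were dosed with compound and IL-1a measured by ELISA 24 h later. Activity was fitted bidirectionally against DMSO baseline; cytotoxicity was tracked in parallel cultures by SRB total-protein staining.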

[5] = read-out: Monocyte Chemoattractant Protein-1 (MCP1), CCL2 (gene 6347); assay: BSK_3C_MCP1: BioMAP Diversity Plus: 3C Assay for Monocyte Chemoattractant Protein-1 (MCP1) Biomarker Activity (AID 2283017); conditions: primary human endothelial cells (HUVEC); actives raise or lower the signal
Summary of the method: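 MCP-1 was measured by ELISA 24 h after dosing in primary HUVEC 3C cultures and fitted in both directions relative to DMSO; cytotoxicity was checked by SRB total-protein staining in parallel wells.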

[6] = read-out: Monocyte Chemoattractant Protein-1 (MCP1), CCL2 (gene 6347); assay: BSK_4H_MCP1: BioMAP Diversity Plus: 4H Assay for Monocyte Chemoattractant Protein-1 (MCP1) Biomarker Activity (AID 2283018); conditions: primary human endothelial cells (HUVEC); actives raise or lower the signal
Summary of the method: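 Human umbilical vein endothelial cells (4H system) dosed with chemical; MCP-1 measured by ELISA 24 h after dosing. Bidirectional curve fitting against DMSO negative control as baseline; parallel SRB total-protein staining tracks overt cytotoxicity.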

[7] = read-out: Human Leukocyte Antigen - DR isotype (HLADR), HLA-DRA (gene 3122); assay: BSK_3C_HLADR: BioMAP Diversity Plus: 3C Assay for Human Leukocyte Antigen - DR isotype (HLADR) Biomarker Activity (AID 2283019); conditions: primary human endothelial cells (HUVEC); actives raise or lower the signal;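 note: ELISA of cell-surface HLA-DR on HUVEC 24 h after dosing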
Summary of the method: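 Bidirectional fitting against DMSO was applied to the HLA-DR ELISA signal from human umbilical vein endothelial cells, 24 h post-dose. Cytotoxicity came from parallel SRB total-protein staining; 3C proliferation was counted by SRB at 48 h.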

[8] = read-out: Interleukin-8 (IL8), CXCL8 (gene 3576); assay: BSK_3C_IL8: BioMAP Diversity Plus: 3C Assay for Interleukin-8 (IL8) Biomarker Activity (AID 2283020); conditions: primary human endothelial cells (HUVEC); actives raise or lower the signal
Summary of the method: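 Primary human umbilical vein endothelial cells (3C system) were exposed to test chemical for 24 h, then IL-8 was quantified by ELISA. Responses were fitted bidirectionally against DMSO vehicle as baseline.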

[9] = read-out: Monokine induced gamma interferon (MIG), CXCL9 (gene 4283); assay: BSK_3C_MIG: BioMAP Diversity Plus: 3C Assay for Monokine induced gamma interferon (MIG) Biomarker Activity (AID 2283021); conditions: primary human endothelial cells (HUVEC); actives raise or lower the signal
Summary of the method: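 Primary human umbilical vein endothelial cells in the 3C system were exposed to chemical for 24 h, after which MIG was quantified by ELISA. Activity was fitted bidirectionally against DMSO as negative control and baseline.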

[10] = biological target: human Vitamin D Receptor (VDR), VDR (gene 7421) (UniProt P11473); assay: ATG_VDR_TRANS: Attagene TRANS-FACTORIAL HepG2 Assay for human Vitamin D Receptor (VDR) (AID 2283022; active = hit-call score of the fitted dose curve at least 0.9, where 1 is the maximum)
Summary of the method: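 Transactivation by an exogenous VDR-Gal4 chimera in transiently transfected HepG2 cells was measured as reporter transcript level 24 hours after chemical treatment. RT-PCR products were analysed by capillary electrophoresis and fitted in the positive direction relative to DMSO.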

[11] = BSK_3C_SRB: Viability Assessment in the BioMAP Diversity Plus: 3C Assay (AID 2283023); conditions: primary human endothelial cells (HUVEC);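 note: fitted both ways against DMSO so a hit may be signal rise or drop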
Summary of the method: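 Cytotoxicity readout in parallel HUVEC 3C cultures: after 24 h compound exposure, cells fixed with 10% TCA, stained with 0.1% SRB and read at 560 nm. Gain or loss relative to DMSO fitted.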

[12] = read-out: Matrix Metallopeptidase 1 (MMP1), MMP1 (gene 4312); assay: BSK_BE3C_MMP1: BioMAP Diversity Plus: BE3C Assay for Matrix Metallopeptidase 1 (MMP1) Biomarker Activity (AID 2283024); conditions: primary human bronchial epithelial cells; actives raise or lower the signal
Summary of the method: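 Primary human bronchial epithelial cells were dosed with test chemicals, and MMP1 levels were measured by ELISA 24 h later. Data were fitted bidirectionally against DMSO as the negative control and activity baseline.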

[13] = BSK_3C_Vis: BioMAP Diversity Plus: 3C Assay for Morphology Visualization (AID 2283025); conditions: primary human endothelial cells (HUVEC);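 note: fitted both ways so gain or loss versus DMSO counts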
Summary of the method: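 Human umbilical vein endothelial cells in the 3C system were imaged by light microscopy 24 h after chemical dosing to record cell morphology. Activity was fitted bidirectionally against DMSO as negative control and baseline; the endpoint serves as a background control.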

[14] = read-out: Pselectin, SELP (gene 6403); assay: BSK_4H_Pselectin: BioMAP Diversity Plus: 4H Assay for Pselectin Biomarker Activity (AID 2283026); conditions: primary human endothelial cells (HUVEC); actives raise or lower the signal
Summary of the method: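 Primary human umbilical vein endothelial cells were exposed to test chemical for 24 h, then cell-surface P-selectin was quantified by ELISA. Activity was fitted bidirectionally against DMSO as negative control and baseline.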

[15] = BSK_4H_SRB: Viability Assessment in the BioMAP Diversity Plus: 4H Assay (AID 2283027); conditions: primary human endothelial cells (HUVEC);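 note: cells exposed to compound for 24 h before staining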
Summary of the method: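 Human umbilical vein endothelial cells were dosed with chemical and, after 24 h, fixed with 10% TCA, stained with 0.1% sulforhodamine B, and read at 560 nm to give total protein as a cytotoxicity measure. Bidirectional fitting relative to DMSO control.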

[16] = BSK_BE3C_SRB: Viability Assessment in the BioMAP Diversity Plus: BE3C Assay (AID 2283028); conditions: primary human bronchial epithelial cells
Summary of the method: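 Cytotoxicity read-out: SRB (0.1%) staining of TCA-fixed (10%) human lung bronchial epithelial cells, absorbance 560 nm, 24 h post-dosing. Curves fitted both directions relative to DMSO.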

[17] = read-out: Thrombomodulin, THBD (gene 7056); assay: BSK_3C_Thrombomodulin: BioMAP Diversity Plus: 3C Assay for Thrombomodulin Biomarker Activity (AID 2283029); conditions: primary human endothelial cells (HUVEC); actives raise or lower the signal
Summary of the method: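 Primary human umbilical vein endothelial cells (3C system) were exposed to chemical for 24 h, then thrombomodulin levels were measured by ELISA. Activity was fitted bidirectionally against the DMSO negative control as baseline.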

[18] = read-out: Urokinase-type plasminogen activator receptor (uPAR), PLAUR (gene 5329); assay: BSK_4H_uPAR: BioMAP Diversity Plus: 4H Assay for Urokinase-type plasminogen activator receptor (uPAR) Biomarker Activity (AID 2283030); conditions: primary human endothelial cells (HUVEC); actives raise or lower the signal
Summary of the method: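 uPAR level read by ELISA on HUVEC cultures (BioMAP 4H) 24 h post-dosing, analyzed for gain or loss relative to DMSO. Parallel SRB staining assessed overt cytotoxicity.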

[19] = read-out: Vascular endothelial growth factor receptor 2 (Homo sapiens) (UniProt P35968); assay: BSK_4H_VEGFRII: BioMAP Diversity Plus: 4H Assay for Vascular endothelial growth factor receptor 2 (VEGFR2) Biomarker Activity (AID 2283031); conditions: primary human endothelial cells (HUVEC); actives raise or lower the signal
Summary of the method: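 Measured by ELISA after 24 h of compound treatment: VEGFR2 on primary human umbilical vein endothelial cells, fitted in both directions relative to DMSO. Parallel cultures received SRB staining (560 nm) for overt cytotoxicity.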

[20] = biological target: Retinoic acid receptor RXR-alpha (Homo sapiens) (UniProt P19793); assay: ATG_RXRa_TRANS: Attagene TRANS-FACTORIAL HepG2 Assay for human Retinoid X Receptor alpha (RXRa) (AID 2283012; active = hit-call score of the fitted dose curve at least 0.9, where 1 is the maximum)
Summary of the method: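 HepG2 cells transiently transfected with multiplexed GAL4-UAS reporter units and chimeric NR-GAL4 fusions, dosed 24 h. Reporter mRNA measured by RT-PCR, FAM labelling, HpaI digestion and capillary electrophoresis; gain-of-signal fitted relative to DMSO baseline.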

Measured: outcome

Chain of human Vitamin D Receptor (VDR), VDR (gene 7421) (P11473 whole entry, looked up, the tested form may be a part): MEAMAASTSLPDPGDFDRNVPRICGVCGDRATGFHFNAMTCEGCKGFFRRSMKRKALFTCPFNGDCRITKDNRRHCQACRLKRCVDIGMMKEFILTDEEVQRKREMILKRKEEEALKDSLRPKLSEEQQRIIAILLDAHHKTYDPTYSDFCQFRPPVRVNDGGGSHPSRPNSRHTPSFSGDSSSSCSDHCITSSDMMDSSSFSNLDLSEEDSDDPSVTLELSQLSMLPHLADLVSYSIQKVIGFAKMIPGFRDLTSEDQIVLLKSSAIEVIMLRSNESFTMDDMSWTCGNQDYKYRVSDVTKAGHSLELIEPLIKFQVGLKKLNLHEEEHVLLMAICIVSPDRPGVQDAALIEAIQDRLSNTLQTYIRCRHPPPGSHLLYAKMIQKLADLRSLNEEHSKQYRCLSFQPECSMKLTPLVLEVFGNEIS
Chain of human Retinoid X Receptor beta (RXRb), RXRB (gene 6257) (P28702 whole entry, looked up, the tested form may be a part): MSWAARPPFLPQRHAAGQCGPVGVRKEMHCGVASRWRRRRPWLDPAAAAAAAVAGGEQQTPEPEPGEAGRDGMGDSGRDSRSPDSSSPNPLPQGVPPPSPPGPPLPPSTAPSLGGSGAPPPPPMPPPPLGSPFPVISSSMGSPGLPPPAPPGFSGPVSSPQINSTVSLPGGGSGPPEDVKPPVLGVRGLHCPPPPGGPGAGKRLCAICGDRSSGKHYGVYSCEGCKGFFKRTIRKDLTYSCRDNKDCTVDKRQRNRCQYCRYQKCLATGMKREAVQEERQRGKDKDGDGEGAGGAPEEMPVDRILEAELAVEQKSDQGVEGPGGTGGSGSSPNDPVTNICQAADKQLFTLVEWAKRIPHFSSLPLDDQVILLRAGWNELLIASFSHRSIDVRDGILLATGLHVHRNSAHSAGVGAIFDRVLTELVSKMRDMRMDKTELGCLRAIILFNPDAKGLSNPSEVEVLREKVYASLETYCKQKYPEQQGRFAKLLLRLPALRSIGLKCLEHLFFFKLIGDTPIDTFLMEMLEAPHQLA
Chain of E-selectin (Homo sapiens) (P16581 whole entry, looked up): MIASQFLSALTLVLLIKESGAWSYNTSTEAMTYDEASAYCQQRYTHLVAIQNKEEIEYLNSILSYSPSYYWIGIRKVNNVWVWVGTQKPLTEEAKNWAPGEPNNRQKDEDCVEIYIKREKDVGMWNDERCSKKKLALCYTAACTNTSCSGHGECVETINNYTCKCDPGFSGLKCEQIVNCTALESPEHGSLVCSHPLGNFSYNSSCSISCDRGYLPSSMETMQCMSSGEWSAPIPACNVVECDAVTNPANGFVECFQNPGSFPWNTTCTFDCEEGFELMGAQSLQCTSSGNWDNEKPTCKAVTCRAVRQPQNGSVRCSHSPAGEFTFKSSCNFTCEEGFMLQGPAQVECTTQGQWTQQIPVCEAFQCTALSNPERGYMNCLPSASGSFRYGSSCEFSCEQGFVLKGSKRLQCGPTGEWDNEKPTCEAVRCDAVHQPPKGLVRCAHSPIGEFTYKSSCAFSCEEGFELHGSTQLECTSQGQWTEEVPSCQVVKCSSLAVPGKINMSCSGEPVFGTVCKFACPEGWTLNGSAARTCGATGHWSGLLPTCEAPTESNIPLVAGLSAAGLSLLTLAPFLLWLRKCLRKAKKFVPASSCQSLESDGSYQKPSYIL
Chain of human RAR-related Orphan Receptor beta (RORb), RORB (gene 6096) (Q92753 whole entry, looked up, the tested form may be a part): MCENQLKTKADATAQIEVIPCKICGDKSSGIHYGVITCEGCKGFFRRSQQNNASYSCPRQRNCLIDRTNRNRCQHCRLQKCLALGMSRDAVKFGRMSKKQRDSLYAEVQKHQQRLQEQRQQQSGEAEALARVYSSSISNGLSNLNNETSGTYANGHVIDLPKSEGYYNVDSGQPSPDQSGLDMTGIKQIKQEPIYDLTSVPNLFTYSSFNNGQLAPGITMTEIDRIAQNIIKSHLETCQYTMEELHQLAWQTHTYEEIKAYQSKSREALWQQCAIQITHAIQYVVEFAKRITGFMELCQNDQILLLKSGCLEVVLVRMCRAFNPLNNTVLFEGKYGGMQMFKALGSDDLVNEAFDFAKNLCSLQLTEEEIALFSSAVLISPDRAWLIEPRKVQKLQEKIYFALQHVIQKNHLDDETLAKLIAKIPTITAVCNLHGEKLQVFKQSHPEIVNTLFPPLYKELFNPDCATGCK
Chain of Retinoic acid receptor RXR-alpha (Homo sapiens) (P19793 whole entry, looked up, the tested form may be a part): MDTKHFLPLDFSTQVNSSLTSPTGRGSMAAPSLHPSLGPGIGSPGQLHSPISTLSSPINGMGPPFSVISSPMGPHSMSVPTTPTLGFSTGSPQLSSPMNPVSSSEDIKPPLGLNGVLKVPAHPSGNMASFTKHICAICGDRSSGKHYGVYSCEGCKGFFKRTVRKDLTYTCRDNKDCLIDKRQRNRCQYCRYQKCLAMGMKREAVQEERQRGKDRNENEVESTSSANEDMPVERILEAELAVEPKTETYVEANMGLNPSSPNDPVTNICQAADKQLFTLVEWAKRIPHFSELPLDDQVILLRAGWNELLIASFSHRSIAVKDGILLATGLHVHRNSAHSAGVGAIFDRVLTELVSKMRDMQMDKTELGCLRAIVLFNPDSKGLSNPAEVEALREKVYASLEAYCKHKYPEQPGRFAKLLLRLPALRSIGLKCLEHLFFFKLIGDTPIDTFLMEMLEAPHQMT

CCCCCCCC=O
not listed: [20]
inactive: all other assays above

Cc1cc(=O)[nH]c(=S)[nH]1
not listed: [20]
inactive: all other assays above

COc1cc(C=O)ccc1O
not listed: [10]
inactive: all other assays above

Cc1c(C(=O)O)c(O)cc2c1C(=O)c1c(O)c([C@@H]3O[C@H](CO)[C@@H](O)[C@H](O)[C@H]3O)c(O)c(O)c1C2=O
not listed: [16] | [20]
inactive: all other assays above
